The text below walks through data of PubChem BioAssay (NCATS).

SMILES strings stand for the structures. Inconclusive results are not listed. A number with no mark means an inactive call. The source made the active and inactive calls. Calls follow the shape of the dose curve; as a rule, active = well fitted curve in the direction sought with a large enough effect; inconclusive = small, poorly fitted or top-dose-only effect, or another doubt; inactive = no such curve, though single readings can be large; an effect the other way counts as inactive or inconclusive.
Potency is read from the fitted curve at half-maximal effect.

The first experiment is described as follows: BET inhibitor-based combinations targeting novel dependencies in MECOM-rearranged (r) AML: UCSD-AML1 cell line (AID 2202235). Also: nearly all actives have a fitted effect of over 40% in size.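 As to viability (% of control): plate controls were DMSO vehicle wells for no effect and blank wells for full effect.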 The following applies: UCSD-AML1 AML cells viability, CellTiter-Glo, 48 h; series mostly up to 46 µM; viability (% of control): at the top concentration. The method in brief:
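Luminescent ATP readout (CellTiter-Glo, 15 min at room temperature) after 48 hr drug exposure gave viability. Dose-response curves, normalized to DMSO and empty-well controls, were summarized as area under the curve and its mean-centred Z-score.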
For `c1ccc2c(Cc3c[nH]c4ccccc34)c[nH]c2c1`, the “viability (% of control)” value was 117%.

`O=C1CC(c2c[nH]c3ccc(F)cc23)C(=O)N1` (stereo not given): the “viability (% of control)” value was 108%.

As to `CC(C)(c1ccc(OCC(O)CO)cc1)c1ccc(OCC(O)CCl)cc1` (stereo not given), the “viability (% of control)” value is 91%.

For the compound `O=C(Nc1cccc(C(F)(F)F)c1)c1cccc2cc(Oc3cc(CO)ncn3)ccc12`, the “viability (% of control)” value was 108%.

`C#C[C@]1(O)CC[C@H]2[C@@H]3[C@H](C)CC4=C(CCC(=O)C4)[C@H]3CC[C@@]21C`: the “viability (% of control)” value was 98.6%.

In the case of `CN(Cc1cnc2nc(N)nc(N)c2n1)c1ccc(C(=O)N[C@@H](CCC(=O)O)C(=O)O)cc1`, the Potency was 332 nM (active).

Take `c1ccc(-c2nn3c(c2-c2ccnc4cc(OCCN5CCOCC5)ccc24)CCC3)nc1`: the Potency is 20900 nM (active).

For the compound `CC(C)C1CCC(C(=O)N[C@H](Cc2ccccc2)C(=O)O)CC1` (stereo not given in full), the “viability (% of control)” value is 106%.

As to `CN1CCN(CCCNc2ncc(Cl)c(-c3cc4c(C(=O)NC5CC5)cccc4s3)n2)CC1`, the “viability (% of control)” value was 110%.

`NC[C@H]1O[C@H](O[C@H]2[C@H](O)[C@@H](O[C@H]3O[C@H](CO)[C@@H](O)[C@H](N)[C@H]3O)[C@H](N)C[C@@H]2N)[C@H](N)C[C@@H]1O`: the “viability (% of control)” value was 112%.

With `OCCn1cc(-c2ccc3c(c2)CC/C3=N\O)c(-c2ccncc2)n1`, the “viability (% of control)” value is 116%.

As to `Nc1nc(F)nc2c1ncn2[C@@H]1O[C@H](COP(=O)(O)O)[C@@H](O)[C@@H]1O`, the Potency is 1180 nM (active).

Take `CNS(=O)(=O)Nc1nccc(Cc2c(C)c3ccc(Oc4ncccn4)cc3oc2=O)c1F`: the Potency was 525 nM (active).

On to `C[C@@H](C(=O)Nc1ccc(Cl)cc1)C1CCC(c2ccnc3ccc(F)cc23)CC1` (stereo not given in full), for which the “viability (% of control)” value is 104%.

With `O=C(O)CC(C(=O)O)n1c(O)c(C2=c3cc(Br)ccc3=NC2=O)sc1=S` (stereo not given), the “viability (% of control)” value is 112%.

In the case of `COc1cc([C@@H](CC(=O)O)c2ccc(C)c(CN3C[C@@H](C)Oc4ccccc4S3(=O)=O)c2)cc2nnn(C)c12`, the “viability (% of control)” value is 90.6%.

`CC[C@@H](Oc1cccc(CN(CCCOc2ccc(OC)cc2)c2nc3ccccc3o2)c1)C(=O)O`: the “viability (% of control)” value was 109%.

Regarding `CO[C@@]12[C@H](COC(N)=O)C3=C(C(=O)C(C)=C(N)C3=O)N1C[C@@H]1N[C@@H]12`, the “viability (% of control)” value was 104%.

Turning to `CN[C@@H](C)C(=O)N[C@@H]1C(=O)N(Cc2c(C)ccc3ccccc23)c2ccc(C#N)cc2N(C(C)=O)[C@H]1C`, the “viability (% of control)” value was 101%.

Turning to `Cc1nc2ccc(CN(C)c3ccc(C(=O)N[C@@H](CCC(=O)O)C(=O)O)s3)cc2c(=O)[nH]1`, the Potency is 46.8 nM (active).

Regarding `O=C(O)c1ccccc1-c1ccc(/C=c2\sc3nc4cc(Br)cnc4n3c2=O)o1`, the “viability (% of control)” value is 106% [at 15.6 µM].

As for `Clc1ccc(CCC(Cn2ccnc2)Sc2c(Cl)cccc2Cl)cc1` (stereo not given), the “viability (% of control)” value is 103%.

On to `Cc1cc(C)c(S(=O)(=O)N(CCc2cccc(Br)c2)Cc2ccc(-c3cccc(S(C)(=O)=O)c3)cc2)c(C)c1`, for which the “viability (% of control)” value was 108%.

For the compound `O=C(/C=C\n1cnc(-c2cc(C(F)(F)F)cc(C(F)(F)F)c2)n1)NNc1ccccn1`, the Potency was 468 nM (active).

Turning to `CNC(=O)[C@H](Cc1c[nH]c2ccccc12)NC(=O)[C@@H](CC(=O)NO)CC(C)C`, the “viability (% of control)” value is 104%.

With `c1ccc2[nH]c(-c3cscn3)nc2c1`, the “viability (% of control)” value is 100%.

Consider `NC(=O)c1cc(F)cc2c1C(=O)N(C1CCN(C3CCC(F)(F)CC3)CC1)C2`, for which the “viability (% of control)” value is 108%.

Consider `CN1C(=O)[C@@H](NC(=O)c2cc(Cc3ccccc3)on2)COc2ccccc21`, for which the “viability (% of control)” value is 93.4%.

In the case of `C=CC(=O)N1CCC(CNc2ncnc(N)c2-c2ccc(Oc3ccccc3)cc2)CC1`, the “viability (% of control)” value is 88.8%.

Consider `CC[C@H]1OC(=O)[C@H](C)C(=O)[C@H](C)[C@@H](O[C@H]2O[C@H](C)C[C@H](N(C)C)[C@H]2O)[C@](C)(OC)C[C@@H](C)C(=O)[C@H](C)[C@H]2N(CCCCn3cnc(-c4cccnc4)c3)C(=O)O[C@]12C`, for which the “viability (% of control)” value is 97.3%.

As to `Cc1ccc(C2=Nc3ccc(Cl)cc3OC2)cc1`, the “viability (% of control)” value is 101%.

The nature of another experiment: BET inhibitor-based combinations targeting novel dependencies in MECOM-rearranged (r) AML: AML-191 cell line (AID 2202236; also: nearly all actives have a fitted effect of over 35% in size;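 as to viability (% of control): plate controls were vehicle wells for no effect and wells without cells for full effect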). The following applies: AML-191 viability, CellTiter-Glo luminescence, 48 h; series mostly up to 46 µM; viability (% of control): at the top concentration. The essentials: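 Luminescent ATP readout (CellTiter-Glo) after 48 hr drug exposure gives viability. Curves span 11 concentrations and are normalized to DMSO and empty wells. Activity is reported as area under the curve and its Z-transform within each cell line.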
Turning to `c1ccc2c(Cc3c[nH]c4ccccc34)c[nH]c2c1`, the “viability (% of control)” value is 102%.

As to `O=C1CC(c2c[nH]c3ccc(F)cc23)C(=O)N1` (stereo not given), the “viability (% of control)” value was 98.9%.

As to `CC(C)(c1ccc(OCC(O)CO)cc1)c1ccc(OCC(O)CCl)cc1` (stereo not given), the “viability (% of control)” value was 81%.

Turning to `O=C(Nc1cccc(C(F)(F)F)c1)c1cccc2cc(Oc3cc(CO)ncn3)ccc12`, the “viability (% of control)” value was 99.7%.

Take `Cc1[nH]nc2ncc(C(=O)N3CCC[C@H]3c3ccc(Cl)cc3)cc12`: the “viability (% of control)” value was 92.1%.

In the case of `C#C[C@]1(O)CC[C@H]2[C@@H]3[C@H](C)CC4=C(CCC(=O)C4)[C@H]3CC[C@@]21C`, the “viability (% of control)” value was 98%.

`c1ccc(-c2nn3c(c2-c2ccnc4cc(OCCN5CCOCC5)ccc24)CCC3)nc1`: the Potency is 18600 nM (active).

As to `Nc1nc(N)c2nc(-c3cccc(Cl)c3)c(N)nc2n1`, the Potency was 5250 nM (active).

As for `CC(C)C1CCC(C(=O)N[C@H](Cc2ccccc2)C(=O)O)CC1` (stereo not given in full), the “viability (% of control)” value is 117%.

As for `NC[C@H]1O[C@H](O[C@H]2[C@H](O)[C@@H](O[C@H]3O[C@H](CO)[C@@H](O)[C@H](N)[C@H]3O)[C@H](N)C[C@@H]2N)[C@H](N)C[C@@H]1O`, the “viability (% of control)” value is 87.7%.

Consider `Nc1nc(F)nc2c1ncn2[C@@H]1O[C@H](COP(=O)(O)O)[C@@H](O)[C@@H]1O`, for which the Potency was 3320 nM (active).

For `O=C(O)CC(C(=O)O)n1c(O)c(C2=c3cc(Br)ccc3=NC2=O)sc1=S` (stereo not given), the “viability (% of control)” value is 108%.

On to `COc1cc([C@@H](CC(=O)O)c2ccc(C)c(CN3C[C@@H](C)Oc4ccccc4S3(=O)=O)c2)cc2nnn(C)c12`, for which the “viability (% of control)” value was 83.6%.

Take `O=c1[nH]c(=O)n([C@H]2C[C@H](O)[C@@H](CO)O2)cc1F`: the Potency is 263 nM (active).

Regarding `CC[C@@H](Oc1cccc(CN(CCCOc2ccc(OC)cc2)c2nc3ccccc3o2)c1)C(=O)O`, the “viability (% of control)” value is 92.1%.

Take `CO[C@@]12[C@H](COC(N)=O)C3=C(C(=O)C(C)=C(N)C3=O)N1C[C@@H]1N[C@@H]12`: the “viability (% of control)” value is 91%.

Regarding `C#CCN(C)CC1=Cc2ccccc2Oc2ccccc21`, the “viability (% of control)” value is 106%.

For `CC(=O)CC(c1ccccc1)c1c(O)c2ccccc2oc1=O` (stereo not given), the “viability (% of control)” value was 105%.

In the case of `O=C(O)c1ccccc1-c1ccc(/C=c2\sc3nc4cc(Br)cnc4n3c2=O)o1`, the “viability (% of control)” value was 92.4% [at 15.6 µM].

Regarding `Clc1ccc(CCC(Cn2ccnc2)Sc2c(Cl)cccc2Cl)cc1` (stereo not given), the “viability (% of control)” value is 84.6%.

Turning to `CN[C@@H]1[C@@H](O)[C@@H](O[C@@H]2[C@@H](O)[C@H](O[C@H]3O[C@H](CN)[C@@H](O)[C@H](O)[C@H]3O)[C@@H](N)C[C@H]2NC(=O)C(O)CN)OC[C@]1(C)O` (stereo not given in full), the “viability (% of control)” value was 89.9%.

On to `Cc1cc(C)c(S(=O)(=O)N(CCc2cccc(Br)c2)Cc2ccc(-c3cccc(S(C)(=O)=O)c3)cc2)c(C)c1`, for which the “viability (% of control)” value was 98.2%.

As to `O=C(/C=C\n1cnc(-c2cc(C(F)(F)F)cc(C(F)(F)F)c2)n1)NNc1ccccn1`, the Potency is 525 nM (active).

Regarding `CNC(=O)[C@H](Cc1c[nH]c2ccccc12)NC(=O)[C@@H](CC(=O)NO)CC(C)C`, the “viability (% of control)” value is 89.4%.

Take `c1ccc2[nH]c(-c3cscn3)nc2c1`: the Potency was 18600 nM (active).

Turning to `NC(=O)c1cc(F)cc2c1C(=O)N(C1CCN(C3CCC(F)(F)CC3)CC1)C2`, the “viability (% of control)” value was 94.5%.

Take `CN1C(=O)[C@@H](NC(=O)c2cc(Cc3ccccc3)on2)COc2ccccc21`: the “viability (% of control)” value is 93%.

`CC[C@H]1OC(=O)[C@H](C)C(=O)[C@H](C)[C@@H](O[C@H]2O[C@H](C)C[C@H](N(C)C)[C@H]2O)[C@](C)(OC)C[C@@H](C)C(=O)[C@H](C)[C@H]2N(CCCCn3cnc(-c4cccnc4)c3)C(=O)O[C@]12C`: the “viability (% of control)” value is 85.8%.

Turning to `Cc1ccc(C2=Nc3ccc(Cl)cc3OC2)cc1`, the “viability (% of control)” value was 108%.
